M1 ag parental: M1 agonist counterscreen hit in parental CHO-K1 cells. Fluo-8 calcium fluorescence; scaled to maximal ATP response, vehicle zero. activation, % at 3 µM. 360,000 tested, 0.48% active. AID 602248; in the data active = activation above about 15%;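 also: untransfected CHO-K1 host cells lacking M1 receptor as counterscreen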
CHRM4 antagonist: antagonists of human muscarinic M4 receptor (CHRM4) | P08173 | CHO-hM4 cells, ACh EC80, Fluo-8 calcium fluorescence | inhibition, % at 3 µM | 360,000 tested, 0.73% active;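 active = inhibition above its plate's cutoff, the mean inhibition of sample wells plus 3 SD, cut at about 27% in these data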;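 also: 0% = acetylcholine EC80 with DMSO and 100% = DMSO without agonist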
Target sequence (P08173 whole entry, looked up): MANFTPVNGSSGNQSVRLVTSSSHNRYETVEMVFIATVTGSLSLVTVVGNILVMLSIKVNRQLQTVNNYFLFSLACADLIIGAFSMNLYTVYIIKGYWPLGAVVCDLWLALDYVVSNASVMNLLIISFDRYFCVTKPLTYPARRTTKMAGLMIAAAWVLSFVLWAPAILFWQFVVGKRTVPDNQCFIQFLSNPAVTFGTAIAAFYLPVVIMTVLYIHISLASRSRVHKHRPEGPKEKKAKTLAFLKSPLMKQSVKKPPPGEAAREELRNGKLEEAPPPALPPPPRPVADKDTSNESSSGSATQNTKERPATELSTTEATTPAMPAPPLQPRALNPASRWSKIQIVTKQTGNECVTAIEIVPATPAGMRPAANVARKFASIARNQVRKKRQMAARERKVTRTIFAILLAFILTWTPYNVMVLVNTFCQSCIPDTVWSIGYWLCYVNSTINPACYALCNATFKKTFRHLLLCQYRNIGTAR
M1 PAM parental: nonselective activator or artifact in parental CHO-K1 calcium assay. activation, % at 3 µM. 360,000 tested, 0.02% active. ATP EC20, Fluo-8 calcium fluorescence; 0% at ATP EC20, 100% at ATP max;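 active = activation above the run cutoff, the mean activation of all test compounds plus 3 SD, cut at about 40% in these data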;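 also: peak over basal fluorescence ratio in a 140 s read after ATP addition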
CHO-K1 Ca antag: nonselective inhibitor or artifact in parental CHO-K1 cells; ATP-induced calcium, Fluo-8 fluorescence; inhibition, % at 3 µM; AID 602250; 360,000 tested, 0.6% active;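 active = inhibition above a per-plate cutoff, the plate's mean sample inhibition plus 3 SD, cut at about 24% in these data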;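 also: 0% = DMSO plus EC80 ATP and 100% = DMSO alone without ATP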
CHRM4 PAM: positive allosteric modulators of human muscarinic M4 receptor; P08173; CHO-K1 hM4/Gqi5, Fluo-8 calcium fluorescence, ACh EC20; 0% = ACh EC20, 100% = maximal ACh; activation, % at 3 µM; 360,000 tested, 0.4% active; AID 624126;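 active = activation above its plate's cutoff, the mean activation of sample wells plus 3 SD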
CHRM4 agonist: agonists of human muscarinic M4 receptor (CHRM4). P08173. CHO-K1 hM4/Gqi5, Fluo-8 calcium fluorescence; vehicle 0%, full acetylcholine response 100%. activation, % at 3 µM. 360,000 tested, 0.14% active. AID 624127;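 active = activation above the run mean over all test wells plus 3 SD, cut at about 32% in these data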;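 also: peak over basal fluorescence ratio per well then scaled between controls; 0% = DMSO wells and 100% = acetylcholine at EC100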
An asterisk follows results filed as active. Shown are actives, neighbours in structure and some others; about 2% of the full set was active somewhere.

Results for CCCCN(CCCC)CCCN1CC(=O)N2[C@@H](Cc3c([nH]c4ccccc34)C2(C)C)C1=O ?
M1 ag parental: 2; CHRM4 antagonist: 86*; M1 PAM parental: 15; CHO-K1 Ca antag: -16; CHRM4 PAM: -19; CHRM4 agonist: 2

How did COc1ccc(CNCCC(c2ccccc2)c2ccc3c(c2)OCO3)cc1 (centres undefined) do in these assays?
M1 ag parental: 28*; CHRM4 antagonist: 18; M1 PAM parental: 4; CHO-K1 Ca antag: -6; CHRM4 PAM: -12; CHRM4 agonist: 29

What do the screens show for `COc1ccccc1NC(=O)COc1cc(C)nc(C(C)C)n1`?
M1 ag parental: 0; CHRM4 antagonist: -21; M1 PAM parental: 9; CHO-K1 Ca antag: -9; CHRM4 PAM: 14; CHRM4 agonist: 0

How did CC(=O)Nc1ccc(C(=O)N2CCc3cc4c(cc3C2C)OCCCO4)cc1 (centres undefined) do in these assays?
M1 ag parental: 0; CHRM4 antagonist: 39*; M1 PAM parental: 13; CHO-K1 Ca antag: 0; CHRM4 PAM: -14; CHRM4 agonist: 1

What do the screens show for `C[C@H]1COc2cc(N3CCC[C@@H]3CO)ccc2S(=O)(=O)N1`?
M1 ag parental: 0; CHRM4 antagonist: 6; M1 PAM parental: -4; CHO-K1 Ca antag: -6; CHRM4 PAM: 5; CHRM4 agonist: 1

Results for Cc1c(C2(O)CCCCC2)[nH]c2cnccc12 ?
M1 ag parental: 1; CHRM4 antagonist: -12; M1 PAM parental: 20; CHO-K1 Ca antag: -8; CHRM4 PAM: 6; CHRM4 agonist: 2

How did COc1ccc(NC(=O)CNC(=O)C23CC4CC(CC(C4)C2)C3)c(OC)c1 do in these assays?
M1 ag parental: 0; CHRM4 antagonist: 10; M1 PAM parental: -14; CHO-K1 Ca antag: 1; CHRM4 PAM: 1; CHRM4 agonist: 0

How did COc1ccc(Cc2nnc(NC(=O)c3ccc(C)cc3)s2)cc1OC do in these assays?
M1 ag parental: 0; CHRM4 antagonist: -4; M1 PAM parental: 2; CHO-K1 Ca antag: -11; CHRM4 PAM: 2; CHRM4 agonist: 2

What do the screens show for `FC(F)(F)Sc1ccc(NC(=S)NCc2ccccc2)cc1`?
M1 ag parental: 11; CHRM4 antagonist: 16; M1 PAM parental: -19; CHO-K1 Ca antag: 31*; CHRM4 PAM: -11; CHRM4 agonist: 13

What do the screens show for `CCN(CC)S(=O)(=O)c1cccc(-c2nnc(SCCOc3ccccc3)o2)c1`?
M1 ag parental: 1; CHRM4 antagonist: 8; M1 PAM parental: 7; CHO-K1 Ca antag: 47*; CHRM4 PAM: -11; CHRM4 agonist: 4

How did COc1cccc2c1OCC/C2=N\NC(=O)COc1ccccc1C do in these assays?
M1 ag parental: 1; CHRM4 antagonist: -2; M1 PAM parental: 13; CHO-K1 Ca antag: -6; CHRM4 PAM: 23*; CHRM4 agonist: 4

What do the screens show for `O=C(Nc1ccc(Cl)c(C(F)(F)F)c1)[C@@H]1CC=C[C@@H]2CCN(C3CC3)C(=O)[C@@H]21`?
M1 ag parental: 0; CHRM4 antagonist: 3; M1 PAM parental: 47*; CHO-K1 Ca antag: -3; CHRM4 PAM: 3; CHRM4 agonist: 0

What do the screens show for `COc1ccc(C(=O)NCCN2CCOCC2)c(OC)c1`?
M1 ag parental: 1; CHRM4 antagonist: -11; M1 PAM parental: 27; CHO-K1 Ca antag: -22; CHRM4 PAM: 2; CHRM4 agonist: 1

What do the screens show for `C=CC[C@@H](CC(=O)N(CCO)Cc1ccccc1)C(=O)N[C@@H](COC(=O)[C@@H](CC=C)Cc1ccc(F)cc1)Cc1ccccc1`?
M1 ag parental: 2; CHRM4 antagonist: -5; M1 PAM parental: 7; CHO-K1 Ca antag: -16; CHRM4 PAM: 10; CHRM4 agonist: 4

Results for O=C1CCC(C(=O)N2CCCO2)CN1Cc1cccc(C(F)(F)F)c1 (centres undefined) ?
M1 ag parental: 0; CHRM4 antagonist: -10; M1 PAM parental: 19; CHO-K1 Ca antag: 7; CHRM4 PAM: 19*; CHRM4 agonist: 2

How did O=C(NNC(=O)c1ccc([N+](=O)[O-])cc1)c1ccncc1 do in these assays?
M1 ag parental: 0; CHRM4 antagonist: 4; M1 PAM parental: 21; CHO-K1 Ca antag: -10; CHRM4 PAM: 13; CHRM4 agonist: 0

What do the screens show for `C=CCN1C=CC(=CC=C(C#N)C#N)C=C1`?
M1 ag parental: 12; CHRM4 antagonist: 23; M1 PAM parental: -30; CHO-K1 Ca antag: 27*; CHRM4 PAM: -15; CHRM4 agonist: 29

How did CCC(Sc1ccccn1)C(=O)Nc1cccc([N+](=O)[O-])c1 (centres undefined) do in these assays?
M1 ag parental: 0; CHRM4 antagonist: 2; M1 PAM parental: -5; CHO-K1 Ca antag: 2; CHRM4 PAM: 1; CHRM4 agonist: 0

How did Cc1cc(CNC(=S)Nc2cccc(Cl)c2Cl)nn1C do in these assays?
M1 ag parental: 3; CHRM4 antagonist: -2; M1 PAM parental: -4; CHO-K1 Ca antag: 0; CHRM4 PAM: 1; CHRM4 agonist: 4

What do the screens show for `COc1cccc(NC(=O)CN(C)C(=O)c2ccccc2OCC(=O)Nc2cccc(C(F)(F)F)c2)c1`?
M1 ag parental: 6; CHRM4 antagonist: 8; M1 PAM parental: -11; CHO-K1 Ca antag: 3; CHRM4 PAM: -5; CHRM4 agonist: 22

What do the screens show for `Cn1c(C(=O)NCC2CCCO2)cc2c(=O)n(C)c3ccccc3c21` (centres undefined)?
M1 ag parental: 2; CHRM4 antagonist: -11; M1 PAM parental: 17; CHO-K1 Ca antag: -14; CHRM4 PAM: 3; CHRM4 agonist: 5

What do the screens show for `c1ccc(CNc2nc(NCc3ccccc3)c3ccccc3n2)cc1`?
M1 ag parental: 14; CHRM4 antagonist: 49*; M1 PAM parental: 4; CHO-K1 Ca antag: 8; CHRM4 PAM: -17; CHRM4 agonist: 45*

What do the screens show for `CN1OC[C@@H]2CN(Cc3cc(Cl)cc(Cl)c3)[C@H](c3cccc(Br)c3)C[C@@H]21`?
M1 ag parental: 0; CHRM4 antagonist: 0; M1 PAM parental: -5; CHO-K1 Ca antag: -4; CHRM4 PAM: -3; CHRM4 agonist: -1

Results for O=C(NCCc1ccc(Cl)cc1)c1cc(S(=O)(=O)N2CCCC2)ccc1F ?
M1 ag parental: 5; CHRM4 antagonist: -9; M1 PAM parental: 7; CHO-K1 Ca antag: -4; CHRM4 PAM: -2; CHRM4 agonist: 10

What do the screens show for `O=C(O)c1cccc(-n2c(/C=C/c3ccccc3)nc3ccccc3c2=O)c1`?
M1 ag parental: 0; CHRM4 antagonist: -21; M1 PAM parental: -4; CHO-K1 Ca antag: 10; CHRM4 PAM: 4; CHRM4 agonist: 0

How did Cc1cc([N+](=O)[O-])nn1CC(=O)Nc1ccccn1 do in these assays?
M1 ag parental: 0; CHRM4 antagonist: -2; M1 PAM parental: 15; CHO-K1 Ca antag: -2; CHRM4 PAM: 25*; CHRM4 agonist: 1

What do the screens show for `Cc1nc(C(=O)NC(C)C)nn1-c1cc(Cl)cc(Cl)c1`?
M1 ag parental: 0; CHRM4 antagonist: 6; M1 PAM parental: 9; CHO-K1 Ca antag: -6; CHRM4 PAM: 6; CHRM4 agonist: -1

Screening data: PubChem BioAssay, The Scripps Research Institute Molecular Screening Center
